# Screens deposited in PubChem by several laboratories.
# In the library only some 4.4% were active in any assay of this set; here they are far more common.
# HUVEC tox IL1B: HUVEC cytotoxicity counter-screen, IL-1B stimulated; HUVEC cell count loss, Hoechst imaging; cell count reduction, % at 2 µM; 94,000 compounds, 0.41% hits;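 active = cell count reduction more than 3 SD above the screen-wide mean, cut at about 70% in these data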
# Cav3 T inh: inhibitors of human Cav3.2 T-type calcium channel; B-score at 10 µM; 100,000 compounds, 4% hits; AID 449739; O95180; Cav3.2-expressing cells, Fluo-4 calcium fluorescence FDSS; stronger effect = lower value;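 active = single-dose well whose peak fluorescence ratio is a statistical outlier from its plate by either plate-standardised score or position-corrected B-score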
# Target sequence (O95180 whole entry, looked up): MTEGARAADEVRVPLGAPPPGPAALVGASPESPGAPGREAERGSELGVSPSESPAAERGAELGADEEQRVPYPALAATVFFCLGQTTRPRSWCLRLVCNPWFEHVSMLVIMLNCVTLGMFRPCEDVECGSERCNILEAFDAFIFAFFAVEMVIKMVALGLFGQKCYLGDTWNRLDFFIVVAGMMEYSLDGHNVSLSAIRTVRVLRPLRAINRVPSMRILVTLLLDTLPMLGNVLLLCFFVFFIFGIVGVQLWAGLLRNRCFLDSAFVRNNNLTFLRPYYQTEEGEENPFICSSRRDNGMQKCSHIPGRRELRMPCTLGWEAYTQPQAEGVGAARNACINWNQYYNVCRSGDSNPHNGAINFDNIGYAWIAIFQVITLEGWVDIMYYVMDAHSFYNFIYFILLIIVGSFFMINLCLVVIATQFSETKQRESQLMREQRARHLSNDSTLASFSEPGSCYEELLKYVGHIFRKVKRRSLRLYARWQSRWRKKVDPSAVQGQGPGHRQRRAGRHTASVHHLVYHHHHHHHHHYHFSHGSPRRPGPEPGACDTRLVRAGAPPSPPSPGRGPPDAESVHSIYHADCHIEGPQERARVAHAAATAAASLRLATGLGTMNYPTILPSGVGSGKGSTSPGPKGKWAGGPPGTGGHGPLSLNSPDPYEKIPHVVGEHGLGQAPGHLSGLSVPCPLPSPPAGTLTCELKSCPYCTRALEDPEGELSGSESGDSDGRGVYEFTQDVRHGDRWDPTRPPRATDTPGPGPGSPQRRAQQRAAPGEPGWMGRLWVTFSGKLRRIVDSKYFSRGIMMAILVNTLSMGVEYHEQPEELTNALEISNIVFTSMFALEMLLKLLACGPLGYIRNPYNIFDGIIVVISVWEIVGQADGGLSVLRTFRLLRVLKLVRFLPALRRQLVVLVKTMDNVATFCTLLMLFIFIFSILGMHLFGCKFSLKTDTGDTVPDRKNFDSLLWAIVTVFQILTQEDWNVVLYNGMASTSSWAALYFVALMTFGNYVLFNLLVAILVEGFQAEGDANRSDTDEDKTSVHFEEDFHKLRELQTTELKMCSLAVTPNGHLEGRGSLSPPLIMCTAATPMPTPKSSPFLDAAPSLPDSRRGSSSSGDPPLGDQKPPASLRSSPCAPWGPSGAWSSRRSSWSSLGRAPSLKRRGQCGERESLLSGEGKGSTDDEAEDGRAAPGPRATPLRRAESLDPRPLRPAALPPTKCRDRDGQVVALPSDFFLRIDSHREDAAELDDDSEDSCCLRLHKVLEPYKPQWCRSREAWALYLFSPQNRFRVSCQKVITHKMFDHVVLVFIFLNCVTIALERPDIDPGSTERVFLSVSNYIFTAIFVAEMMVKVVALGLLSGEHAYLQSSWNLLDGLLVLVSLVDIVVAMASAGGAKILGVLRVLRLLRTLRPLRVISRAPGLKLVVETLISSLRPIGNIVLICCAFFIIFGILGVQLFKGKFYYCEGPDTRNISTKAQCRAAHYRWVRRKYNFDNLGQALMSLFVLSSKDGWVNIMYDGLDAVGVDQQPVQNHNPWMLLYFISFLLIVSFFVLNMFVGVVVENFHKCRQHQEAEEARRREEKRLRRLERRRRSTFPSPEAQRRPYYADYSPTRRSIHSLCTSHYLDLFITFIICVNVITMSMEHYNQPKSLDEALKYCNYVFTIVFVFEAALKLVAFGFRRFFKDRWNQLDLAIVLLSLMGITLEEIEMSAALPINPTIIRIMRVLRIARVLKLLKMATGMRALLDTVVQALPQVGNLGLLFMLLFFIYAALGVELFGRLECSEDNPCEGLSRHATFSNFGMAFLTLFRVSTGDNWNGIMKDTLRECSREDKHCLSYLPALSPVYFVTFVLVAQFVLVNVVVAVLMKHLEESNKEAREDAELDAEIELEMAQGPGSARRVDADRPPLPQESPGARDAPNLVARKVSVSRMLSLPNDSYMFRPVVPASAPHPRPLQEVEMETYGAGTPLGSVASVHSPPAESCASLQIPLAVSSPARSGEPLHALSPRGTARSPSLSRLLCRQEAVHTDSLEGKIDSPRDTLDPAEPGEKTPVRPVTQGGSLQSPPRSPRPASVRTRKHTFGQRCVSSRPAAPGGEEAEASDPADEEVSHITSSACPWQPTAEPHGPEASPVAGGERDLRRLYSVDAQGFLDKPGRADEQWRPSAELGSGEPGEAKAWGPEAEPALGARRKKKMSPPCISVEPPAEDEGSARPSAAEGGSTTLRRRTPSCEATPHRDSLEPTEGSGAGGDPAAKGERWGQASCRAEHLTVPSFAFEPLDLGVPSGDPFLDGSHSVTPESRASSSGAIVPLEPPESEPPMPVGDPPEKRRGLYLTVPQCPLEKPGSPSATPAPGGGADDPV
# IL1B NFkB inh: blocks IL-1B driven NFkB nuclear translocation in HUVEC cells; HUVEC IL-1B NFkB p65 nuclear translocation imaging; inhibition, % at 2 µM; 94,000 compounds, 0.43% hits; AID 796;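 active = inhibition above about 30% together with a positive call from visual inspection of the well image, limit read from the data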;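 also: nuclear over cytoplasmic p65 intensity ratio measured by imaging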
# NFkB transloc pot: enhances IL-1B driven NFkB nuclear translocation; HUVEC IL-1B NFkB p65 nuclear translocation imaging; activation, % at 2 µM; 94,000 compounds, 0.3% hits; AID 819;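 active = activation above 40%, about the mean plus 3 SD, also judged a hit on visual image review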;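 also: percent activation is computed from the nuclear over cytoplasmic p65 intensity ratio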
# Numbers stand for hits; 0 = inactive; - = not tested or not shown.
SMILES,HUVEC tox IL1B,Cav3 T inh,IL1B NFkB inh,NFkB transloc pot
Cc1ccccc1OCC(=O)N(Cc1nc(-c2ccccc2)no1)C(C)C,0,-4.28,0,0
CCOC(=O)C1=C(C)Nc2nc3ccccc3n2C1c1ccncc1 (stereo not drawn),0,0,0,0
O=C(Nc1cc(C(F)(F)F)cc(C(F)(F)F)c1)c1ccc(Cn2cc(C(F)(F)F)ccc2=O)cc1,0,-6.67,0,0
CC(C)(C)OC(=O)CC[C@@H](C(=O)N1CCN(C(=O)OC(C)(C)C)CC1)n1cc(C(CO)NC(=O)OC(C)(C)C)nn1 (stereo partly drawn),-,0,-,-
COC(=O)C1=C(C)N(C)C(=O)NC1c1ccccc1 (stereo not drawn),0,0,0,47.0
CCOC(=O)c1[nH]c2ccc(F)cc2c1NC(=O)CN1CCc2cc(OC)c(OC)cc2C1,0,-,0,47.6
CCCCc1nc(S(=O)(=O)c2ccc(Cl)cc2)c(N2CCOCC2)o1,0,0,0,0
Cc1[nH][nH]c(=O)c1C(c1ccc(-c2ccc(Cl)c(Cl)c2)o1)c1c(C)[nH][nH]c1=O,0,-,0,42
CC1(C)C(C=C(Cl)Cl)C1C(=O)N1CCN(c2ccccc2)CC1 (stereo not drawn),0,-4.93,0,0
CN(C)C(=O)NCc1ccc(S(N)(=O)=O)cc1,86.7,0,0,0
Cn1c(-c2cccc(Br)c2)cnc1NCc1cccnc1,0,0,0,0
CC(C)(C)C(=O)/C(=C\c1ccc([N+](=O)[O-])cc1)n1cncn1,0,0,69,0
O=C(NCN1CCCCC1)c1cnccn1,90,0,0,0
COc1ccc(S(=O)(=O)c2ccc(OC)c(OC)c2)cc1OC,0,-,0,0
Cn1cccc1Cc1nnc(SCC(=O)N2CCc3ccccc32)n1-c1ccc(F)cc1,-,0,-,-
Cc1cc2n(n1)SC(Nc1ccc(F)c(Cl)c1)N2 (stereo not drawn),0,0,0,0
CC(C(=O)NCc1ccc2c(c1)OCO2)N1c2cccc3cccc(c23)S1(=O)=O (stereo not drawn),0,-5.1,0,0
COc1ccc(C(=O)O/N=C/c2c(C(F)(F)F)nn(C)c2SCc2ccccc2Cl)cc1,0,0,0,0
Cc1cc(NS(=O)(=O)c2ccc(NC(=O)COc3ccc(Cl)cc3)cc2)no1,88,-,99,0
O=C(Oc1cccc(Nc2ncnc3ccccc23)c1)c1ccccc1Cl,0,-5.4,0,0
CC1CCN(c2nc3c(c(=O)[nH]c(=O)n3C)n2Cc2ccccc2Cl)CC1,0,-4.5,0,0
Cc1ccccc1-c1nc2ccccc2c(=O)n1C1CCS(=O)(=O)C1 (stereo not drawn),0,0,0,0
CCOC(=O)c1cnc(-n2nc(C)cc2C)nc1N(CC)CC,-,0,-,-
COc1ccccc1NC(=O)c1csc(-n2nc(C)cc2C(F)(F)F)n1,0,0,0,0
Cc1c2cnn(-c3ccccc3)c(=O)c2c(C)n1CCCC(=O)N1CCN(c2ncccn2)CC1,-,5.47,-,-
SMILES,HUVEC tox IL1B,Cav3 T inh,IL1B NFkB inh,NFkB transloc pot
O=C1CC(N2CCN(c3nc4ccccc4s3)CC2)C(=O)N1c1cccc(F)c1 (stereo not drawn),0,0,0,0
COCC(C)n1c(C)cc(C(=O)CN2C(=O)NC(Cc3c[nH]c4ccccc34)C2=O)c1C (stereo not drawn),0,0,0,0
NC(=O)C1(N2CCCCC2)CCN(Cc2ccc(F)cc2)CC1,0,-4.15,0,0
Cc1ccc(C(=O)CN2/C(=C(\O)c3ccccc3)C(=O)c3ccccc3S2(=O)=O)c(C)c1,-,-5.88,-,-
O=C(c1ccccc1NS(=O)(=O)c1ccc2c(c1)OCCO2)N1CCOCC1,0,0,0,0
Cc1ccc(S(=O)(=O)NC(CC(=O)n2nc(C)cc2C)c2ccccc2)cc1 (stereo not drawn),0,-6.3,0,0
COc1ccc(CNC(=O)COc2ccc([N+](=O)[O-])cc2)cc1,0,0,0,0
O=c1ccn(-c2cccc(C(F)(F)F)c2)nc1-c1ccn(-c2cccc(Cl)c2)n1,0,-5.7,0,0
CCOC(=O)/C=C/C(=O)OCC(=O)Nc1ccc(Cl)cn1,0,3.4,0,0
CCOc1cc(S(=O)(=O)NCc2ccco2)c(OCC)cc1-n1cnnn1,0,0,0,0
O=C(O/N=C1/CCSc2ccccc21)c1ccc(F)cc1,0,-4.7,0,0
Cc1ccc(C(=O)O/N=C/c2c(C(F)(F)F)nn(C)c2Sc2ccc(Cl)cc2)cc1,0,0,0,0
Cc1noc(-c2ccccc2OC(=O)c2ccccc2)n1,0,0,0,53
Cc1nc2ccccc2c(=O)n1NC(=O)COc1ccccc1,-,0,-,-
C[C@@H](C(=O)NCCc1c[nH]c2ccccc12)[C@H]1C[C@]1(C)[C@H](NC(=O)OCc1ccccc1)c1ccccc1,-,0,-,-
CN1C(=O)C2(C(C#N)=C(N)Oc3c2oc(CO)cc3=O)c2ccccc21 (stereo not drawn),0,0,0,0
